Data reported in PubChem BioAssay (NCI).
This is part of a sample that, as a whole, favours compounds with a hit. Of some 83,000 tested, about 20% had one in any assay.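 Cells were grown in 96-well plates and exposed to the test compound at a single concentration for 48 hours; results are reported as percent growth, with values below 10 considered active.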 Active and inactive are the calls of the source.

What was measured:
Assay in all cases: NCI-60 one-dose screen, 48 h (100 = growth as untreated, 0 = no growth, -100 = all killed)
Conditions in all cases: 10 µM unless noted
[1] = tested on: NCI-H23 lung
[2] = tested on: NCI-H226 lung
[3] = tested on: NCI-H322M lung
[4] = tested on: HOP-62 NSCLC
[5] = tested on: NCI-H460 lung
[6] = tested on: HOP-92 NSCLC
[7] = tested on: NCI-H522 lung
[8] = tested on: A549/ATCC NSCLC
[9] = tested on: 786-0 renal
[10] = tested on: COLO 205 colon
[11] = tested on: DU-145 prostate
[12] = tested on: K-562 leukemia
[13] = tested on: MALME-3M melanoma
[14] = tested on: MDA-MB-231 breast
[15] = tested on: RXF 393 renal
[16] = tested on: SF-268 CNS
[17] = tested on: SF-295 CNS
[18] = tested on: SF-539 CNS
[19] = tested on: UACC-257 melanoma
[20] = tested on: M14 melanoma

Measured: growth

Nc1ccn(-c2ccc(Br)cc2)c(=O)n1
inactive: [1] 88.8% | [2] 128% | [3] 120% | [4] 102% | [5] 105% | [6] 74.6% | [7] 88.5% | [8] 107% | [9] 102% | [10] 198% | [11] 101% | [12] 76.2% | [13] 124% | [14] 104% | [15] 137% | [16] 109% | [17] 79.3% | [18] 94.1% | [19] 127% | [20] 104%

O=C1c2cccc3cccc(c23)C(=O)N1CCCCCN1CCN(CCCCCOc2ccc(-c3nc4ccc(N5CCOCC5)cc4[nH]3)cc2)CC1
active: [15] -11.5%
inactive: [1] 98.9% | [2] 78.9% | [3] 103% | [4] 97.4% | [5] 27.5% | [6] 49.2% | [7] 73.7% | [8] 21.3% | [9] 109% | [10] 96.5% | [11] 97.4% | [12] 19.6% | [13] 82.6% | [14] 108% | [16] 136% | [17] 16.3% | [18] 54.4% | [19] 56.3% | [20] 50.6%

CCOc1cc2c(cc1OCC)C(c1cc(OC)c(O)cc1Cl)NCC2 (centres undefined)
active: [10] -37.4%
inactive: [1] 96.7% | [2] 100% | [3] 110% | [4] 98.1% | [5] 98.4% | [6] 114% | [7] 102% | [8] 88.6% | [9] 84.1% | [11] 110% | [12] 53.3% | [13] 55.2% | [14] 88.6% | [15] 85.1% | [16] 100% | [18] 101% | [19] 99.2% | [20] 80.2%

CCN(CC)S(=O)(=O)c1ccc(OC)c(NC(=O)c2[nH]c(C)c3c2CCCCC3=O)c1
inactive: [1] 46.9% | [2] 50% | [3] 44% | [4] 31.5% | [5] 53.4% | [6] 38.3% | [7] 26.9% | [8] 45.2% | [9] 41.5% | [10] 35.6% | [11] 72.8% | [12] 30% | [13] 60.6% | [14] 43% | [15] 38.9% | [16] 68.4% | [17] 34.1% | [18] 36.1% | [19] 39.6% | [20] 42.3%

CCCc1cc(=O)n2c(C(=O)Nc3cccc(C(=O)OCC)c3)c(C(=O)Nc3ccc(F)cc3)sc2n1
inactive: [1] 79.8% [30 µM] | [2] 89% [30 µM] | [3] 97.3% [30 µM] | [4] 36.6% [30 µM] | [5] 23% [30 µM] | [7] 65% [30 µM] | [9] 15.1% [30 µM] | [10] 72.9% [30 µM] | [11] 79.9% [30 µM] | [12] 79.7% [30 µM] | [13] 71.9% [30 µM] | [14] 47% [30 µM] | [16] 57.5% [30 µM] | [17] 44.5% [30 µM] | [18] 33.9% [30 µM] | [19] 64.5% [30 µM] | [20] 75.2% [30 µM]
active: [6] -31.5% [30 µM] | [8] 3.58% [30 µM] | [15] -27.2% [30 µM]

COc1cc2c(cc1-c1c(C)noc1C)ncc1nc(C3CCOCC3)n([C@@H](C)COC(F)F)c12
inactive: [1] 64.6% | [2] 58.2% | [3] 48.3% | [4] 35% | [5] 61% | [6] 31.8% | [7] 33.9% | [8] 42.4% | [9] 49.6% | [10] 26.9% | [11] 73.1% | [12] 34.2% | [13] 66.3% | [14] 42.8% | [15] 59.4% | [16] 70.8% | [17] 52% | [18] 31.8% | [19] 36.7% | [20] 41%

O=C1/C(=C/c2ccc3c(c2)OCO3)SC(=S)N1CCc1ccc(O)cc1
inactive: [1] 94.1% | [2] 102% | [3] 97.3% | [4] 102% | [5] 102% | [6] 72% | [7] 48.2% | [8] 93.5% | [9] 75.2% | [10] 116% | [11] 52.3% | [12] 95.8% | [13] 89.5% | [14] 91.2% | [15] 111% | [16] 95.2% | [17] 99.5% | [18] 91.8% | [19] 99.7% | [20] 94.4%

C=CCSSc1ncnc2c1ncn2C1OC(CO)C(O)C1O (centres undefined)
inactive: [1] 39.7% | [2] 65% | [3] 33.6% | [4] 19.8% | [5] 43.3% | [6] 28.2% | [7] 11.3% | [8] 79.7% | [9] 14.6% | [10] 25.6% | [11] 35.2% | [12] 40% | [13] 48.3% | [14] 48.1% | [15] 34.6% | [16] 28% | [17] 17.9% | [18] 19.9% | [19] 39.8% | [20] 15.4%

CC(=O)c1nc2ccccc2n1CC(=O)c1cccc(Cl)c1
active: [5] 4.22% | [7] -16% | [11] 5.27% | [12] -0.209% | [15] 2% | [17] 8.35% | [18] -31.3%
inactive: [1] 36.6% | [2] 105% | [3] 48.2% | [4] 55.8% | [6] 75.6% | [8] 15.2% | [9] 35.8% | [10] 117% | [13] 90.6% | [14] 28.1% | [16] 13.2% | [19] 36.5% | [20] 16.6%

C=CC(COC(c1ccccc1)(c1ccccc1)c1ccccc1)N(CC)CC (centres undefined)
inactive: [1] 65.2% | [2] 56.2% | [3] 87% | [4] 61.8% | [5] 58.1% | [6] 75.7% | [7] 54.9% | [8] 63.1% | [9] 77.6% | [11] 69.9% | [12] 14.4% | [13] 61.9% | [14] 37% | [16] 81.9% | [17] 64.1% | [18] 62.6%
active: [10] 0.413% | [15] -5.47% | [19] 6.09% | [20] 9.54%

CC1=C[C@H]2c3c(c(O)c(O)c4oc5ccccc5c(=O)c34)[C@H](c3cc(O)c(O)c4oc5ccccc5c(=O)c34)[C@H]2C(C)(C)C1
inactive: [3] 18.7% | [10] 10.7% | [11] 14.9% | [14] 12.1%
active: [1] -4.58% | [2] -14.4% | [4] -9.58% | [5] -37.6% | [6] -5.31% | [7] -18.3% | [8] -11.8% | [9] -76.6% | [12] 3.25% | [13] -1.47% | [15] 7.55% | [16] 5.33% | [17] -33.4% | [18] -5.05% | [19] 7.1% | [20] -70.4%

O=C(O)c1ccc(N=CC(=O)c2ccc(-c3ccccc3)cc2)cc1
inactive: [1] 93.6% | [2] 83.9% | [3] 105% | [4] 103% | [5] 104% | [6] 84.2% | [7] 87.2% | [8] 92.1% | [9] 104% | [10] 111% | [11] 112% | [12] 116% | [13] 97.7% | [14] 101% | [15] 118% | [16] 109% | [17] 104% | [18] 104% | [19] 93.1% | [20] 94.1%

Cc1ccc(O)c(N2C(=NCc3ccco3)NS(=O)(=O)c3cnccc32)c1
active: [17] 0.898%
inactive: [1] 95.2% | [2] 101% | [3] 114% | [4] 100% | [5] 104% | [6] 27.7% | [7] 93.3% | [8] 83.7% | [9] 105% | [10] 125% | [11] 118% | [12] 71.4% | [13] 107% | [14] 111% | [15] 57.9% | [16] 100% | [18] 97.9% | [19] 124% | [20] 98.4%

NC1=C(Cl)C(=O)c2ccc(S(N)(=O)=O)cc2C1=O
active: [1] -49.8% | [2] -51% | [3] -97% | [4] -68.2% | [5] -65.8% | [6] -58.1% | [7] -84.1% | [8] -53.7% | [9] -29.8% | [10] -90.3% | [11] -90.1% | [12] -12.7% | [13] -96.1% | [14] -3.41% | [15] -99.2% | [16] -74.4% | [17] -86.1% | [18] -84.5% | [19] -95.3% | [20] -89.6%

COc1ccc(-n2nc(C)c3c(Nc4ccc(NC(=O)Nc5ccc(Cl)c(C(F)(F)F)c5)cc4)ncnc32)cc1
active: [1] -7.74% | [3] 9.35% | [4] -15.3% | [5] 0.651% | [6] -18.9% | [7] -18.4% | [8] 6.97% | [9] -25.5% | [10] -23.6% | [12] 5.84% | [13] -27.5% | [14] -25% | [15] -35.7% | [17] -39.7% | [18] -5.4% | [19] -16.6% | [20] -26.9%
inactive: [2] 10.7% | [11] 23.8% | [16] 17.7%
